# Values joined by “and” are separate entries in the source; they are usually repeats but may differ in a detail not shown here. Equal values may be shown once. Results filed as inconclusive are left out. A structure can be active in one record and inactive in another. Active and inactive are the calls of the source. The calls were made as follows, unless noted: active = hit-call score of the fitted dose curve at least 0.9, where 1 is the maximum; inactive = score below 0.9.
# Key:
# [1] = system: DIO3 (gene 1735); experiment: CCTE_GLTED_hDIO3: CCTE's human Deiodinase 3 (DIO3) Inhibition Assay, Great Lakes Toxicology and Ecology Division (GLTED) Lab (AID 2284055; active = hit-call score of the fitted dose curve at least 0.9, where 1 is the maximum;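 as to AC50: potency is for inhibition seen as loss of released iodide signal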)
# Summary of the method: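 hDIO3 (adenovirus-expressed) + test chemical, 3 h incubation; free iodide quantified by Sandell-Kolthoff reaction, absorbance read-out. DMSO negative control, n=3.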
# [2] = CCTE_Shafer_MEA_dev_AB: CCTE's Alamar Blue Assay for Cytotoxicity in the Neural Network Formation Assay, Shafer Lab (AID 2284083; active = hit-call score of the fitted dose curve at least 0.9, where 1 is the maximum;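 also: twelve days of exposure from plating with re-dosing on DIV 5 and 9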)
# Summary of the method: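 Primary rat cortical neurons on PEI-coated 48-well MEA plates, 1.5 x 10^5 cells/well in laminin drop; compound exposure from day 0 of plating for twelve days, renewed at medium changes on DIV 5 and 9. Viability read as resazurin reduction by fluorescence, relative to DMSO.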
# [3] = CCTE_Shafer_MEA_acute_LDH: CCTE's Lactate Dehydrogenase Assay for Cytotoxicity in the Neural Acute Assay, Shafer Lab (AID 2284086; active = hit-call score of the fitted dose curve at least 0.9, where 1 is the maximum;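 also: active means LDH release rises above DMSO vehicle level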)
# Summary of the method: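 LDH absorbance at 490 nm in medium taken right after 40-min compound exposure; rat primary cortical neuron networks on MEA plates, days post-plating 13 or 15. Increase over DMSO baseline scored as cytotoxicity.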
# [4] = CCTE_Shafer_MEA_dev_mutual_information_norm: CCTE's Neural Network Formation Assay for Mutual Information Normalization, Shafer Lab (AID 2284091);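 as to AC50: mutual information between electrodes summarised as area under curve across four recording days; potency is for a decrease in mutual information relative to DMSO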
# Summary of the method: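 Neurons from rat cortex were seeded at 1.5 x 10^5 cells/well onto PEI-coated MEAs in a laminin drop, then exposed to compound from day 0 for twelve days. Network recordings on four days gave mutual information, summarised by AUC relative to DMSO.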
# [5] = CCTE_Shafer_MEA_dev_correlation_coefficient_mean: CCTE's Neural Network Formation Assay for Mean Correlation Coefficient, Shafer Lab (AID 2284093);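 as to AC50: well mean pairwise spike train correlation integrated as AUC over recording days 5 to 12; potency fitted for loss of correlation relative to DMSO vehicle wells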
# Summary of the method: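 Spontaneous activity recorded on days 5, 7, 9 and 12 post-plating; pairwise spike correlations are averaged across active electrodes and collapsed to an area-under-curve. Rat cortical cultures are dosed from plating through 12 days, with compound renewed at media changes.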
# [6] = UKN2_HCS_IMR90_neural_migration: University of Konstanz (UKN) Leist Lab Neural Crest Cell Migration Assay in human induced IMR90 Pluripotent Stem Cells (UKN2) (AID 2284204); conditions: actives raise or lower the signal
# Summary of the method: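 Stopper-exclusion migration (cMINC), human iPSC-derived neural crest cells; N2-S + EGF/FGF; compound added 24 h post-stopper removal, 24 h exposure. Readout: calcein-AM/Hoechst 30 min, HCS fluorescence imaging; bidirectional fitting, DMSO baseline.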
# [7] = IUF_NPC1b_proliferation_BrdU_72hr: Leibniz Research Institute for Environmental Medicine (IUF) 72-hour Neural Progenitor Cell Bromodeoxyuridine (BrdU) Proliferation Assay (NPC1b) (AID 2284207)
# Summary of the method: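 Luminescent BrdU ELISA measured DNA synthesis during the last 16 h of a 72 h exposure of primary human neural progenitor spheres grown with EGF and FGF. Signal was fitted relative to DMSO controls.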
# [8] = IUF_NPC1a_proliferation_area_72hr: Leibniz Research Institute for Environmental Medicine (IUF) 72-hour Neural Progenitor Cell Proliferation Area Assay (NPC1a) (AID 2284208)
# Summary of the method: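 Proliferation read as increase in sphere area by phase-contrast imaging over 72 h continuous compound exposure (no renewal) of hNPC spheres grown with EGF/FGF at 37C, 5% CO2. Growth-factor withdrawal served as positive control; DMSO as baseline.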
# [9] = IUF_NPC1_viability_72hr: Viability Assessment at 72 hours in the Leibniz Research Institute for Environmental Medicine (IUF) Neural Progenitor Cell Proliferation Assay (NPC1) (AID 2284209)
# Summary of the method: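 Alamar blue fluorescence (RFU) after 72 h exposure, normalized to DMSO baseline. hNPC spheres from GW 16-19 fetal cortex, single sphere per well in growth-factor medium; no compound renewal.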
# [10] = CCTE_Mundy_HCI_Cortical_Synap_Neur_Matur_NeuriteSpotCountPerNeuriteLength: CCTE's Synaptogenesis and Neurite Maturation Assay in rat cortical cells for Neurite Spot Count per Neurite Length, Mundy Lab (AID 2284210)
# Summary of the method: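 Read-out: synaptophysin puncta counted along MAP2-stained neurites, normalised to neurite length, by automated high-content imaging. Rat cortical cells; AraC DIV 5; chemical dosing DIV 7; termination DIV 12. DMSO baseline.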
# [11] = CCTE_Mundy_HCI_Cortical_Synap_Neur_Matur_BPCount: CCTE's Synaptogenesis and Neurite Maturation Assay in rat cortical cells for Branch Point Count, Mundy Lab (AID 2284211)
# Summary of the method: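 In this multiplexed morphology assay, cortical cells from rat receive chemicals at DIV 7 and are fixed at DIV 12, then immunostained and imaged; branch points are counted, with DMSO as baseline.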
# [12] = CCTE_Mundy_HCI_Cortical_NOG_NeuriteCount: CCTE's Neurite Outgrowth Assay in rat cortical cells for Neurite Count, Mundy Lab (AID 2284212);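 also: cells fixed about two days after chemical exposure began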
# Summary of the method: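 Rat cortical primary cells; compound added 2 h post-plating, 1/10 dilution of working solution. Anti-betaIII-tubulin/AF488 ICC; ArrayScan neurite count vs DMSO.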
# [13] = CCTE_Mundy_HCI_Cortical_NOG_NeuriteLength: CCTE's Neurite Outgrowth Assay in rat cortical cells for Neurite Length, Mundy Lab (AID 2284213);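 as to AC50: neurites imaged about 48 to 50 h after chemical exposure began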
# Summary of the method: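 First, rat primary cortical cells were plated and, 2 h later, given test chemical as a 1/10 dilution. Finally, βIII-tubulin immunostaining enabled automated imaging of neurite length.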
# [14] = CCTE_Mundy_HCI_Cortical_Synap_Neur_Matur_NeuriteLength: CCTE's Synaptogenesis and Neurite Maturation Assay in rat cortical cells for Neurite Length, Mundy Lab (AID 2284214)
# Summary of the method: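 Read-out: high-content imaging of MAP2-labelled neurites, with synaptophysin and Hoechst co-stain, in rat cortical cultures fixed at DIV 12. Activity fitted in positive direction relative to DMSO baseline.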
# [15] = CCTE_Mundy_HCI_Cortical_Synap_Neur_Matur_NeuriteSpotCountPerNeuron: CCTE's Synaptogenesis and Neurite Maturation Assay in rat cortical cells for Neurite Spot Count per Neuron Count, Mundy Lab (AID 2284215)
# Summary of the method: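 High-content imaging counts synaptophysin puncta along MAP2-labelled neurites per neuron after chemical exposure of rat cortical cells from DIV 7 to termination at DIV 12 (AraC added DIV 5). Loss of signal relative to DMSO.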
# [16] = CCTE_Mundy_HCI_Cortical_Synap_Neur_Matur_SynapseCount: CCTE's Synaptogenesis and Neurite Maturation Assay in rat cortical cells for Synapse Count, Mundy Lab (AID 2284218)
# Summary of the method: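 Read-out: synapse number per neuron, automated high-content imaging of fixed cells immunostained for MAP2 and synaptophysin plus Hoechst nuclei. Rat primary cortical cultures, AraC at DIV 5, chemical dosing DIV 7–12. Positive-direction fit relative to DMSO.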
# [17] = UKN5_HCS_SBAD2_cell_viability: Viability Assessment in the University of Konstanz (UKN) Leist Lab Neurite Outgrowth Assay in human iPSC-derived immature Dorsal Root Ganglia Neurons (UKN5) (AID 2284056)
# Summary of the method: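 iPSC-derived immature peripheral neurons (SBAD2) seeded on Matrigel with CHIR99021, SU5402 and DAPT, dosed 1 h later for 24 h. Viability from Hoechst H-33342 and calcein-AM live staining, high-content imaging; bidirectional fit versus DMSO.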
# [18] = UKN5_HCS_SBAD2_neurite_outgrowth: University of Konstanz (UKN) Leist Lab Neurite Outgrowth Assay in human iPSC-derived immature Dorsal Root Ganglia Neurons (UKN5) (AID 2284070); conditions: actives raise or lower the signal
# Summary of the method: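 Cryopreserved SBAD2 peripheral neurons were seeded at 100.000 cells/cm2 in N2-S/KSR medium containing CHIR99021, SU5402 and DAPT, then exposed to compounds for 24 h. Neurite area from calcein-AM high-content imaging was fitted bidirectionally against DMSO.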
# [19] = UKN4_HCS_LUHMES_neurite_outgrowth: University of Konstanz (UKN) Leist Lab Neurite Outgrowth Assay in human LUHMES cells (UKN4) (AID 2284206); conditions: actives raise or lower the signal
# Summary of the method: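 Read-out: calcein-AM neurite area by high-content fluorescence imaging, with Hoechst H-33342 viability counterstain, after 24 h chemical exposure of day-2 differentiated LUHMES cells. Activity fitted bidirectionally against DMSO baseline.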
compound,measurement,setting,value
CC(C)=CC1C(C(=O)OCN2C(=O)C3=C(CCCC3)C2=O)C1(C)C (stereo not given),outcome,[1],inactive
same,outcome,[2],inactive
same,outcome,[3],inactive
same,outcome,[4],inactive
same,outcome,[5],inactive
CCOP(=S)(Oc1cnc(C(C)(C)C)nc1)OC(C)C (stereo not given),AC50,[2],80.1 µM (active) and 25.9 µM (active)
same,outcome,[3],inactive
same,AC50,[4],80.9 µM (active) and 13.4 µM (active)
same,AC50,[5],79.7 µM (active) and 17.4 µM (active)
same,outcome,[6],inactive
same,AC50,[7],12.8 µM (active)
same,outcome,[8],inactive
same,outcome,[9],inactive
same,AC50,[10],16.5 µM (active)
same,outcome,[10],inactive
same,AC50,[11],25.2 µM (active)
same,outcome,[11],inactive
same,AC50,[12],26.4 µM (active)
same,outcome,[12],inactive
same,AC50,[13],26.1 µM (active)
same,outcome,[13],inactive
same,AC50,[14],20.1 µM (active)
same,outcome,[14],inactive
same,AC50,[15],16.2 µM (active)
same,outcome,[15],inactive
same,AC50,[16],16.6 µM (active)
same,outcome,[16],inactive
CC(=NC#N)N(C)Cc1ccc(Cl)nc1,outcome,[17],inactive
same,outcome,[18],inactive
same,outcome,[2],inactive
same,outcome,[4],inactive
same,outcome,[5],inactive
same,outcome,[6],inactive
same,outcome,[19],inactive
same,AC50,[7],0.385 µM (active)
same,outcome,[8],inactive
same,outcome,[9],inactive
same,outcome,[10],inactive
same,outcome,[11],inactive
same,outcome,[12],inactive
same,outcome,[13],inactive
same,outcome,[14],inactive
same,outcome,[15],inactive
same,outcome,[16],inactive
CN(C)[C@@H]1C(=O)C(C(N)=O)=C(O)[C@@]2(O)C(=O)C3=C(O)c4c(O)cccc4[C@@](C)(O)[C@H]3[C@H](O)[C@@H]12,AC50,[1],71.9 µM (active) and 25.6 µM (active) and 24.8 µM (active)
same,AC50,[2],50 µM (active)
same,outcome,[3],inactive
same,outcome,[4],inactive
same,AC50,[5],88.2 µM (active)
same,AC50,[6],116 µM (active)
same,AC50,[7],12.1 µM (active)
same,outcome,[8],inactive
same,outcome,[9],inactive
same,AC50,[10],50 µM (active)
same,AC50,[11],70.5 µM (active)
same,outcome,[12],inactive
same,outcome,[13],inactive
same,AC50,[14],60.9 µM (active)
same,AC50,[15],50 µM (active)
same,AC50,[16],50 µM (active)
O=[N+]([O-])c1cc(C(F)(F)F)c(Cl)c([N+](=O)[O-])c1Nc1ncc(C(F)(F)F)cc1Cl,AC50,[1],2.04 µM (active)
same,AC50,[2],1.01 µM (active)
same,outcome,[3],inactive
same,AC50,[4],328 nM (active)
same,AC50,[5],0.65 µM (active)
same,AC50,[6],0.638 µM (active)
same,outcome,[7],inactive
same,AC50,[8],7.56 µM (active)
same,AC50,[9],9.47 µM (active)
same,AC50,[10],1.06 µM (active)
same,AC50,[11],0.934 µM (active)
same,AC50,[12],1.44 µM (active)
same,AC50,[13],0.8 µM (active)
same,AC50,[14],0.924 µM (active)
same,AC50,[15],0.94 µM (active)
same,AC50,[16],1.06 µM (active)
CC(C)N(C(=O)SCC(Cl)=C(Cl)Cl)C(C)C,AC50,[2],21.8 µM (active)
same,outcome,[3],inactive
same,AC50,[4],15000 nM (active)
same,AC50,[5],15 µM (active)
same,AC50,[19],15.9 µM (active)
same,outcome,[7],inactive
same,outcome,[8],inactive
same,outcome,[9],inactive
same,AC50,[10],25 µM (active)
same,outcome,[11],inactive
same,outcome,[12],inactive
same,outcome,[13],inactive
same,AC50,[14],15 µM (active)
same,AC50,[15],23.6 µM (active)
same,AC50,[16],23.7 µM (active)
CC1=NNC(=O)N(/N=C/c2cccnc2)C1,outcome,[2],inactive
same,outcome,[3],inactive
same,outcome,[4],inactive
same,outcome,[5],inactive
same,outcome,[7],inactive
same,outcome,[8],inactive
same,outcome,[9],inactive
same,outcome,[10],inactive
same,outcome,[11],inactive
same,outcome,[12],inactive
same,outcome,[13],inactive
same,outcome,[14],inactive
same,outcome,[15],inactive
same,outcome,[16],inactive
